Assay results as given in PubChem BioAssay (Tox21).
Unmarked numbers belong to inactive results. Results filed as inconclusive are left out. Entries that show only a call come without a potency. Activity calls are given as the source filed them. Unless noted, calls come from the whole dose curve; as a rule, active = well fitted curve in the direction sought with a large enough effect in the repeat runs; inconclusive = weak or mixed curves; inactive = no such curve, though single readings can be large; an effect the other way counts as inactive or inconclusive.

Columns and labels:
[1] = qHTS assay to identify small molecule antagonists of the estrogen related receptor (ERR) signaling pathway from Tox21 library - cell viability counter screen (AID 1224834); note: nearly all actives have a fitted effect of over 30% in size
In short: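 Cytotoxicity of test substances is gauged in the same ERR cells used for the antagonist screen, after 17.5 h of compound treatment at 37 C, by CellTiter-Fluor fluorescence measured after 30 min.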

[2] = target: Luciferin 4-monooxygenase (Photinus pyralis) (UniProt P08659); experiment: qHTS assay to identify small molecule inhibitors of firefly luciferase (AID 1224835); note: nearly all actives have a fitted effect of over 25% in size; note: potency is the fitted concentration of half-maximal effect
In short: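 Inhibition of purified Photinus luciferase is measured by luminescence. Substrate levels (D-luciferin, ATP) sit at their KM values. Each compound is tested in a concentration series.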

[3] = qHTS assay to identify small molecule agonists of the constitutive androstane receptor (CAR) signaling pathway - cell viability counter screen (AID 1224836); note: nearly all actives have a fitted effect of over 45% in size
In short: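 Counter screen multiplexed with the CAR reporter readout: HepG2 cells co-transfected with hCAR and the CYP2B6-2.2kb construct receive a 15-concentration compound series and 0.75 uM PK11195 (final), then CellTiter-Fluor fluorescence is read after 23 h.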

[4] = qHTS assay to identify small molecule antagonists of the constitutive androstane receptor (CAR) signaling pathway - cell viability counter screen (AID 1224837); note: nearly all actives have a fitted effect of over 45% in size
In short: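 Multiplexed cytotoxicity read-out for the CAR antagonist screen: double-stable HepG2-CYP2B6-hCAR cells co-treated with 50 nM CITCO (final) and compound over 15 concentrations, incubated 23 hr, then assessed by CellTiter-Fluor fluorescence.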

[5] = target: Nuclear receptor subfamily 1 group I member 3 (Homo sapiens) (UniProt Q14994); experiment: qHTS assay to identify small molecule antagonists of the constitutive androstane receptor (CAR) signaling pathway (AID 1224838); note: nearly all actives have a fitted effect of over 40% in size
In short: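 Compounds were titrated across 15 concentrations onto HepG2 cells double-stably expressing hCAR and a CYP2B6-2.2kb reporter, together with 50 nM CITCO (final). After 24 h at 37 C, luciferase activity was measured by luminescence.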

[6] = qHTS assay to identify small molecule antagonists of the estrogen related receptor signaling pathway with the pleiotropic PPARgamma coactivator (PGC) from Tox21 10K library - cell viability counter screen (AID 1224840; active = well fitted cell-killing curve with a large enough effect in the repeat runs, not every such curve was filed as active; note: nearly all actives have a fitted effect of over 40% in size)
In short: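 Step one, plate 2,000 PGC/ERR cells per well; step two, incubate 6 h at 37 C/5% CO2; step three, pin-transfer compounds; step four, incubate 17.5 h; step five, add CellTiter-Fluor and read fluorescence after 30 min.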

[7] = qHTS assay to identify small molecule agonists of the hypoxia (HIF-1) signaling pathway - cell viability counter screen (AID 1224844; calls by dose curve; note: nearly all actives have a fitted effect of over 50% in size)
In short: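 Tox21 10K compounds were added to HRE-bla ME-180 cells (0.5% dialyzed FBS) and incubated 17 hrs at 37C; ATP-based CellTiter-Glo luminescence then reported cell viability in the same wells.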

[8] = qHTS assay to identify small molecule agonists of H2AX (AID 1224845; active = well fitted activation curve with a large enough effect in the signal ratio in the repeat runs, not every such curve was filed as active; the % refers to the signal ratio)
In short: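 Phospho-H2AX Ser139 measured by HTRF (ex 320 nm; em 665 and 620 nm) after 24 hr antibody incubation. Compounds, 15 concentrations, 0.76% DMSO, were applied to CHO-K1 cells for 3hr at 37C before lysis.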

[9] = qHTS assay to identify small molecule agonists of the hypoxia (HIF-1) signaling pathway (AID 1224846; active = well fitted activation curve with a large enough effect in the signal ratio in the repeat runs, not every such curve was filed as active; the % refers to the signal ratio)
In short: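 Steps: seed ME-180 HRE-bla cells (2,000/well, 0.5% dialyzed FBS); incubate 5 hrs at 37C; pin-transfer compounds or DMSO; incubate 17 hrs; add LiveBLAzer B/G substrate CCF4-AM; measure reporter activation by FRET.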

[10] = qHTS assay to identify small molecule agonists of H2AX - cell viability counter screen (AID 1224847; calls by dose curve; note: top concentration of the series differs between compounds; nearly all actives have a fitted effect of over 30% in size)
In short: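 We seed wild-type CHO-K1 cells overnight, treat them for 3 hr at 37C with compounds in 15-concentration series, and quantify remaining viability by CellTiter-Glo luminescence.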

[11] = qHTS RealTime-Glo MT Cell Viability Assay in HepG2 cells - 24 hour (AID 1224867); note: nearly all actives have a fitted effect of over 50% in size
In short: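 Real-time, nonlytic viability: 600 HepG2 cells/well mixed with NanoLuc enzyme plus prosubstrate; 5 h settle, compound (DMSO) added by pintool; luminescence monitored over 40 h at 37 C.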

[12] = A CellTox Green Cytotoxicity Assay to monitor cytotoxicity in HEK293 cells - 0 hour (AID 1224869); note: nearly all actives have a fitted effect of over 50% in size
In short: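 Cytotoxicity was tracked continuously in HEK293 cells by a DNA-binding dye excluded from viable cells. Compounds were transferred in DMSO 5 h after seeding; fluorescence was recorded at intervals up to 40 h.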

[13] = qHTS assay to identify small molecule antagonists of the estrogen related receptor signaling pathway with the pleiotropic PPARgamma coactivator (PGC) from Tox21 10K library (AID 1224841; call rule not given here; note: actives are mostly falling curves and most rising ones were filed inactive; nearly all actives have a fitted effect of over 50% in size)
In short: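 Antagonism in this quantitative HTS is taken from loss of luciferase signal in PGC/ERR cells. Cells (2,000/well) are treated with compounds in DMSO after a 6 h settling period and read by One-Glo luminescence after 18 h.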

[14] = qHTS assay to identify small molecule agonists of the estrogen related receptor signaling pathway with the pleiotropic PPARgamma coactivator (PGC) from Tox21 10K library (AID 1224842); note: nearly all actives have a fitted effect of over 15% in size
In short: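 Luminescence from One-Glo (30 min, room temperature) measured after PGC/ERR cells had 18 h at 37 C with pinned compound (23 nL in DMSO). Cells had been seeded at 2,000 per well and pre-incubated 6 h.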

[15] = target: Thyrotropin receptor (Homo sapiens) (UniProt P16473); experiment: qHTS assay to identify small molecule agonists of the thyroid stimulating hormone receptor (TSHR) signaling pathway (AID 1224843; calls by dose curve; note: nearly all actives have a fitted effect of over 45% in size)
In short: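 Screening of the Tox21 10K collection used HEK293 cells engineered with TSHR at 800 cells per well. After a 30-min room-temperature compound exposure, HTRF cAMP reagents were added and fluorescence recorded 1 h later.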

[16] = qHTS assay to identify small molecule antagonists of the estrogen related receptor (ERR) signaling pathway from Tox21 library (AID 1224848); note: nearly all actives have a fitted effect of over 50% in size
In short: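 Antagonist-mode screen of the Tox21 10K library in an NTP-provided ERR reporter cell line; 18 h compound exposure at 37 C, luminescence measured with ONE-Glo.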

[17] = qHTS RealTime-Glo MT Cell Viability Assay in HEK293 cells - 32 hour (AID 1224868)
In short: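 Cells + reagent dispensed (600 cells/well, HEK293) → 5 h at 37 C/5% CO2 → 23 nL compound in DMSO pinned → 40 h at 37 C → luminescence read at 0, 8, 16, 24, 32, 40 h.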

[18] = target: Nuclear receptor subfamily 1 group I member 3 (Homo sapiens) (UniProt Q14994); experiment: qHTS assay to identify small molecule agonists of the constitutive androstane receptor (CAR) signaling pathway (AID 1224839); note: nearly all actives have a fitted effect of over 15% in size
In short: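 A 15-concentration quantitative screen uses HepG2 cells co-transfected stably with human CAR and CYP2B6-2.2kb reporter. Treatment lasts 24 h with 0.75 uM PK11195 final present; ONE-Glo luminescence is the signal.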

[19] = qHTS assay to identify small molecule agonists of the estrogen related receptor (ERR) signaling pathway from Tox21 library (AID 1224849; calls by dose curve; note: nearly all actives have a fitted effect of over 15% in size); conditions: ERR reporter cell line, ONE-Glo luciferase, 18 h; at 92.4 µM (top of the series) unless noted
In short: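 Agonist signal is luciferase luminescence from an ERR reporter cell line treated 18 h at 37 C with DMSO-dissolved compounds, read 30 min after ONE-Glo addition at room temperature.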

Luciferin 4-monooxygenase (Photinus pyralis), sequence (P08659 whole entry, looked up): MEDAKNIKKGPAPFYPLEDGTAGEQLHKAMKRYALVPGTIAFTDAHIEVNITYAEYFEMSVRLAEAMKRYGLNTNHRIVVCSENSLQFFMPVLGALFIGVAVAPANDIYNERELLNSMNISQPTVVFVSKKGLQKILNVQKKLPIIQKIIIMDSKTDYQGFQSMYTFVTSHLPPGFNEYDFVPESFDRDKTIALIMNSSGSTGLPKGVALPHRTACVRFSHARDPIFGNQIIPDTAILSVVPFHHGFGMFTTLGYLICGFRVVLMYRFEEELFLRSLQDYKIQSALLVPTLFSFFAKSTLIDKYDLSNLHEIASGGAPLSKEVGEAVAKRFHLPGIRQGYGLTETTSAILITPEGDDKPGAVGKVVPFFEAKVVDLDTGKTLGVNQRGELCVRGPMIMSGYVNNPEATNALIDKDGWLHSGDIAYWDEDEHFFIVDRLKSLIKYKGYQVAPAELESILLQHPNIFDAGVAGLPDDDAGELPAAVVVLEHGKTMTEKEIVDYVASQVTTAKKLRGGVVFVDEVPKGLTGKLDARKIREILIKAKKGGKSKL
Nuclear receptor subfamily 1 group I member 3 (Homo sapiens), sequence (Q14994 whole entry, looked up): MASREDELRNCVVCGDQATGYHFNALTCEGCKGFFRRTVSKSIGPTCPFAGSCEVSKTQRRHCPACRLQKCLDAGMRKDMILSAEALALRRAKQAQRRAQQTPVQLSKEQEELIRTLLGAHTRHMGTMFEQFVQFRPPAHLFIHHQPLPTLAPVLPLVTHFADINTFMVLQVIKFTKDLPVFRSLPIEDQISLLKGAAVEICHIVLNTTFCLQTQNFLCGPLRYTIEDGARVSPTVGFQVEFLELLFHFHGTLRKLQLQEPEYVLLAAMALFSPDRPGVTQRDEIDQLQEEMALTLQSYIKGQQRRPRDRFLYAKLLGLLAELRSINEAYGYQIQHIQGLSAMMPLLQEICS
Thyrotropin receptor (Homo sapiens), sequence (P16473 whole entry, looked up): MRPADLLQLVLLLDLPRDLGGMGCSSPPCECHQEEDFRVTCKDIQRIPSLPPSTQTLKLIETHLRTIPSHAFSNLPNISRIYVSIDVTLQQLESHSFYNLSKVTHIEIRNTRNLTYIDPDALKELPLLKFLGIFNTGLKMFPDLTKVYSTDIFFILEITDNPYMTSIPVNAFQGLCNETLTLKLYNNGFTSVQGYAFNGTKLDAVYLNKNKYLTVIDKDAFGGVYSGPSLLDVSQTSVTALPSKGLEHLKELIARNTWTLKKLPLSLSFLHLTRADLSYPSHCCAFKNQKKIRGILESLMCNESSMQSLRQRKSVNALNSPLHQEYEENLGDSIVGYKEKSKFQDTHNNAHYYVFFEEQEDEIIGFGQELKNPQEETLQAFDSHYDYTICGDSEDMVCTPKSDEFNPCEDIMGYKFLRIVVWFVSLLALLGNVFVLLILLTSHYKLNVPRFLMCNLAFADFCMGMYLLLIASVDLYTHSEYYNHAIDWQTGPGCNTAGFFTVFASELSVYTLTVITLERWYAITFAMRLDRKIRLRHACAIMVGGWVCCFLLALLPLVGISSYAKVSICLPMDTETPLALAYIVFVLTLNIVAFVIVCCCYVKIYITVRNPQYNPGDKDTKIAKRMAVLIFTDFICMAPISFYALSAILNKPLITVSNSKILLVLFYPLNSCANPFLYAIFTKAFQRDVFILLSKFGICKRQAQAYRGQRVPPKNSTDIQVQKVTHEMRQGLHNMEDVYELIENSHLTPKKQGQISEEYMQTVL

SMILES: CCOC(=O)COc1ccc(Cl)cc1Cl
- Potency [1]: inactive
- Potency [2]: 35.6 µM (active)
- Potency [3]: inactive
- Potency [4]: inactive
- Potency [5]: inactive
- Potency [6]: inactive
- Potency [7]: inactive
- outcome [8]: inactive
- outcome [9]: inactive
- Potency [10]: inactive
- Potency [11]: inactive
- outcome [12]: inactive

SMILES: O=C(O)CBr
- Potency [1]: inactive
- Potency [2]: inactive
- Potency [3]: inactive
- Potency [4]: inactive
- Potency [6]: inactive
- Potency [13]: inactive
- Potency [14]: inactive
- Potency [15]: inactive
- Potency [7]: inactive
- outcome [8]: inactive
- outcome [9]: inactive
- Potency [10]: inactive
- Potency [16]: inactive
- Potency [11]: inactive
- Potency [17]: inactive
- outcome [12]: inactive

SMILES: C=CC1(C)OC(=O)N(c2cc(Cl)cc(Cl)c2)C1=O (stereo unspecified)
- Potency [1]: inactive
- Potency [2]: inactive
- Potency [3]: inactive
- Potency [4]: inactive
- Potency [6]: inactive
- Potency [7]: inactive
- outcome [8]: inactive
- outcome [9]: inactive
- Potency [10]: inactive
- Potency [11]: inactive
- Potency [17]: inactive
- outcome [12]: inactive

SMILES: C=C(Cl)CSC(=S)N(CC)CC
- Potency [1]: inactive
- Potency [2]: inactive
- Potency [3]: inactive
- Potency [4]: inactive
- Potency [5]: inactive
- Potency [6]: inactive
- Potency [7]: inactive
- outcome [9]: inactive
- Potency [10]: inactive
- Potency [11]: inactive
- outcome [12]: inactive

SMILES: Clc1cc2c(cc1Cl)Oc1cc(Cl)c(Cl)cc1O2
- viability change, negative = cytotoxic [1]: -2.52% [at 0.349 µM]
- activity change, negative = inhibition [2]: -7.47% [at 0.435 µM]
- viability change, negative = cytotoxic [3]: -0.641% [at 0.349 µM]
- activity change, negative = cytotoxicity [4]: -2.86% [at 0.349 µM]
- activity, negative = inhibition [5]: 103% [at 0.349 µM]
- viability change, negative = cytotoxic [6]: -1.69% [at 0.349 µM]
- activation [15]: 10.3% [at 0.349 µM]
- activity change, negative = cytotoxicity [7]: -17.7% [at 0.29 µM]
- activation (H2AX phosphorylation) [8]: -2.07% [at 0.582 µM]
- activation [9]: -1.24% [at 0.291 µM]
- activity change, negative = cytotoxicity [10]: -1.16% [at 0.582 µM]
- activity change, negative = cytotoxicity [11]: -2.29% [at 0.29 µM]
- cytotoxicity [12]: -18% [at 0.29 µM]

SMILES: CNC(=O)O/N=C(/CSC)C(C)(C)C
- Potency [1]: inactive
- Potency [2]: inactive
- Potency [3]: inactive
- Potency [4]: inactive
- Potency [5]: inactive
- Potency [6]: inactive
- Potency [15]: inactive
- Potency [7]: inactive
- outcome [8]: inactive
- outcome [9]: inactive
- Potency [10]: inactive
- Potency [11]: inactive
- Potency [17]: inactive
- outcome [12]: inactive

SMILES: OP(O)c1ccccc1
- Potency [1]: inactive
- Potency [2]: inactive
- Potency [3]: inactive
- Potency [5]: inactive
- Potency [18]: inactive
- Potency [6]: inactive
- Potency [13]: inactive
- Potency [14]: inactive
- Potency [15]: inactive
- Potency [7]: inactive
- outcome [8]: inactive
- outcome [9]: inactive
- Potency [10]: inactive
- Potency [16]: inactive
- activity change, positive = activation [19]: 1.75%
- Potency [11]: inactive
- Potency [17]: inactive
- outcome [12]: inactive

SMILES: CCC(=O)c1ccc(Cl)cc1
- Potency [1]: inactive
- Potency [2]: inactive
- Potency [3]: inactive
- Potency [5]: inactive
- Potency [18]: inactive
- Potency [6]: inactive
- Potency [13]: inactive
- Potency [14]: inactive
- Potency [15]: inactive
- Potency [7]: inactive
- outcome [8]: inactive
- outcome [9]: inactive
- Potency [10]: inactive
- Potency [16]: inactive
- activity change, positive = activation [19]: 6.34%
- Potency [11]: inactive
- outcome [12]: inactive

SMILES: CN(C)CCN(C)C
- Potency [1]: inactive
- Potency [2]: inactive
- Potency [3]: inactive
- Potency [4]: inactive
- Potency [6]: inactive
- Potency [13]: inactive
- Potency [14]: inactive
- Potency [15]: inactive
- Potency [7]: inactive
- outcome [8]: inactive
- outcome [9]: inactive
- Potency [10]: inactive
- Potency [16]: inactive
- activity change, positive = activation [19]: 9.25%
- Potency [11]: inactive
- Potency [17]: inactive
- outcome [12]: inactive

SMILES: O=C1CCCCC1Cl (stereo unspecified)
- Potency [1]: inactive
- Potency [2]: inactive
- Potency [3]: inactive
- Potency [4]: inactive
- Potency [6]: inactive
- Potency [15]: inactive
- Potency [7]: inactive
- outcome [8]: inactive
- outcome [9]: inactive
- Potency [10]: inactive
- Potency [11]: inactive
- Potency [17]: inactive
- outcome [12]: inactive

SMILES: NC(=O)OCCCc1ccccc1
- Potency [1]: inactive
- Potency [2]: inactive
- Potency [3]: inactive
- Potency [4]: inactive
- Potency [6]: inactive
- Potency [15]: inactive
- Potency [7]: inactive
- outcome [8]: inactive
- outcome [9]: inactive
- Potency [10]: inactive
- Potency [11]: inactive
- Potency [17]: inactive
- outcome [12]: inactive

SMILES: CNC(=O)Oc1cc(C)c(N(C)C)c(C)c1
- Potency [1]: inactive
- Potency [2]: inactive
- Potency [3]: inactive
- Potency [4]: inactive
- Potency [6]: inactive
- Potency [13]: inactive
- Potency [14]: inactive
- Potency [7]: inactive
- outcome [8]: inactive
- outcome [9]: inactive
- Potency [10]: inactive
- Potency [16]: inactive
- activity change, positive = activation [19]: 4.59%
- Potency [11]: inactive
- Potency [17]: inactive
- outcome [12]: inactive

SMILES: CC(=NC#N)N(C)Cc1ccc(Cl)nc1
- Potency [1]: inactive
- Potency [2]: inactive
- Potency [3]: inactive
- Potency [4]: inactive
- Potency [6]: inactive
- Potency [15]: inactive
- Potency [7]: inactive
- outcome [8]: inactive
- outcome [9]: inactive
- Potency [10]: inactive
- Potency [11]: inactive
- outcome [12]: inactive

SMILES: O=S1(=O)OCCO1
- Potency [1]: inactive
- Potency [2]: inactive
- Potency [3]: inactive
- Potency [5]: inactive
- Potency [18]: inactive
- Potency [6]: inactive
- Potency [13]: inactive
- Potency [14]: inactive
- Potency [15]: inactive
- Potency [7]: inactive
- outcome [8]: inactive
- outcome [9]: inactive
- Potency [10]: inactive
- Potency [16]: inactive
- activity change, positive = activation [19]: 5.54%
- Potency [11]: inactive
- outcome [12]: inactive
